Bioassay records: PubChem, National Center for Advancing Translational Sciences (NCATS)
A selection: hits, their analogues and other compounds. The true share with any hit is near 4.6%.
Tau fluor cs – counter-screen for tau fibril formation inhibitors; tau K18 P301L Alexa594 fluorescence, heparin fibrillization; Potency, µM (titrated, usually from 57.7 µM), for the others: at the highest dose activity change, negative = decrease; 280,000 tested, 0.93% active; AID 1463; also: potency is read from the fitted curve at half-maximal effect; nearly all actives have a fitted effect of over 55% in size
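Human K18 P301L tau (15 uM unlabeled plus 0.24 uM Alexa 594-labeled, final) in 100 mM sodium acetate pH 7 was mixed with compound and 20 uM heparin and incubated 6 hr at 37 C.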
TexasRed fluor – counter-screen for TRb-SRC2 inhibitors: fluorescence interference. TRb/SRC2 Texas Red total fluorescence interference. AID 1479. 280,000 tested, 0.29% active. Potency, µM (highest dose often 106 µM), for inactives: top-dose fluorescence change, negative = quenching; active = well fitted curve in either direction with a large enough effect; inconclusive = small, poorly fitted or top-dose-only effect; also: potency is read from the fitted curve at half-maximal effect
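Human TRb ligand-binding domain at 0.6 uM with 20 nM Texas Red SRC2 peptide in Tris buffer containing 1 uM T3 and 5% DMSO, incubated with compound 5 h at ambient temperature. Total fluorescence (555/632 nm) calculated as parallel + 2 × perpendicular.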
TRb SRC2 PPI – inhibitors of human thyroid hormone receptor beta-SRC2 interaction. P10828. TRbeta-SRC2 peptide binding, fluorescence polarization; receptor liganded with 1 µM T3. Potency, µM (titrated, usually from 106 µM), for the others: at the highest dose activity change, negative = inhibition, hits mostly inhibitors. 280,000 tested, 0.065% active;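 also: potency is read from the fitted curve at half-maximal effect; plate controls were bound peptide for no effect and peptide without receptor for full effect; nearly all actives have a fitted effect of over 50% in size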
Target sequence (P10828 whole entry, looked up): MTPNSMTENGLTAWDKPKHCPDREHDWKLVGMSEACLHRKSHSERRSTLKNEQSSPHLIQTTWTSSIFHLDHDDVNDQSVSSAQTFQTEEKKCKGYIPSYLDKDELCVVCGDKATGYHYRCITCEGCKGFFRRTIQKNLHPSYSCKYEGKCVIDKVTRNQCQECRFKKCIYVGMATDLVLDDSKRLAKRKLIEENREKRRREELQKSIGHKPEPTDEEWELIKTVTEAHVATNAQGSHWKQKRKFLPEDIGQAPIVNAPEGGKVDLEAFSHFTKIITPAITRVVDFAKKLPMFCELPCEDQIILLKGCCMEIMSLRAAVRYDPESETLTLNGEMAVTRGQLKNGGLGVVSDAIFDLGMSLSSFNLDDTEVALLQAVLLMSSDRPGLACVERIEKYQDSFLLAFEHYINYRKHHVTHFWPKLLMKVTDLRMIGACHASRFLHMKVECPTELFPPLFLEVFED
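A fluorescence polarization screen tested compounds at multiple concentrations against complex formation between 0.6 uM TRb ligand-binding domain and 20 nM Texas Red SRC2 peptide, with 1 uM T3 present; readout after 5 hr.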
Tau ThT inhib – tau fibrillization inhibition (ThT binding); P10636; recombinant tau K18 P301L (four-repeat tau fragment), heparin-induced fibrillization, ThT fluorescence; Potency, µM (highest dose often 57.4 µM), for the others: top-dose activity, negative = inhibition, most hits filed as inhibitors; 270,000 tested, 2.1% active; AID 1460; also: potency is read from the fitted curve at half-maximal effect; nearly all actives have a fitted effect of over 55% in size
Target sequence (P10636 561-689 P618L limits assumed): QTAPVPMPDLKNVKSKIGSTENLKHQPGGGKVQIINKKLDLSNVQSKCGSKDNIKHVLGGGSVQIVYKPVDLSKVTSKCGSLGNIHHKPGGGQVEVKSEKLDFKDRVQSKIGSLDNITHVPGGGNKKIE
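Recombinant human tau K18 fragment […] carrying P301L, 15 uM unlabeled plus 0.24 uM Alexa 594-labeled, was fibrillized with 20 uM heparin in 100 mM sodium acetate pH 7 for 6 hr at 37 C; 30 uM ThT fluorescence read after 1 hr.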
PNC assembly inh – perinucleolar compartment assembly inhibition | PC3M PTB-GFP, PNC prevalence imaging, 16 h; hits give low values | activity change (PNC), negative = inhibition, % at 10 µM | 140,000 tested, 3.1% active;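 active = readout at or below -70, meaning at least 70% loss of cells showing the perinucleolar compartment, a nuclear body marking cancer cells; inconclusive = readout between -30 and a set limit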;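 also: plate controls were DMSO wells for no effect and camptothecin positive control wells for full effect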
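Read-out is percentage of cells bearing a perinucleolar compartment, from automated 20x imaging of fixed, Hoechst-stained PC3M PTB-GFP cells. Cells were seeded 4 h, then exposed 16 h to compound (23 nl of library stock) in duplicate plates.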
Tau fibril FP – blocks human tau fibril formation measured by polarization | Potency, µM (titrated, usually from 57.7 µM), for inactives: at the top dose activity, negative = inhibition, most hits filed as inhibitors | 280,000 tested, 0.39% active | P10636 | K18 P301L tau heparin fibrillization, Alexa594 FP, 6 h; also: potency is read from the fitted curve at half-maximal effect; nearly all actives have a fitted effect of over 55% in size
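K18 P301L tau (15 uM unlabeled/0.24 uM Alexa 594-labeled, final) + compound + heparin 20 uM final; 100 mM NaOAc pH 7; 6 hr 37 C; ThT 30 uM final added, 1 hr RT; FP ex 555/em 632 nm.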
Numbers without * were called inactive; u = inconclusive; x = not tested or not shown; [ ] = dose if it differs, or a comment. Unless noted, calls follow the shape of the dose curve; as a rule, active = well fitted curve in the direction sought with a large enough effect; inconclusive = small, poorly fitted or top-dose-only effect, or another doubt; inactive = no such curve, though single readings can be large; an effect the other way counts as inactive or inconclusive. Unless noted, % is scaled to controls: 0 for no effect and ±100 for the full control effect.

SMILES | Tau fluor cs | TexasRed fluor | TRb SRC2 PPI | Tau ThT inhib | PNC assembly inh | Tau fibril FP
Fc1ccccc1N1CCN(c2nnc(C(F)(F)F)c3nnn(Cc4ccccc4)c23)CC1 | -14.1% | -1.2% | 3.5% | -14.2% | x | -0.1%
COCC1C2CC[C@H]3C(OCc4ccc(OC)cc4)OC[C@]4(C)[C@H]3C2=C(CN4C(=O)OC(C)(C)C)[C@H](C)C1COC (stereo partly drawn) | -11.6% | -1.9% | 6.8% | u | x | -12.4%
COCCn1c(SCC(=O)Nc2ccccc2OC)nc2ccccc21 | -5.0% | -0.3% | 5.8% | 0.4% | x | -4.8%
C/C(=N\Nc1cccc2cccnc12)c1ccc(N)cc1 | u | -6.9% | -0.9% | 25.1µM* | x | u
CCN(CC)c1ccc(S(=O)(=O)N2CCOCC2)cc1NC(=O)CN1CCN(Cc2ccccc2)CC1 | 0.5% | 0.4% | 4.7% | -10.8% | x | 6.0%
CC(C)Sc1ncc(Cl)c(C(=O)Nc2c(C(=O)Nc3ccccc3)oc3ccccc23)n1 | -8.8% | -1.8% | -0.6% | 7.4% | x | 0.6%
Oc1ccc(Nc2nc(-c3ccc(Cl)cc3)nc3ccccc23)cc1 | 3.98µM*[quencher] | -7.1% | 1.3% | 12.6µM* | x | u
Cc1ccccc1NC(=O)c1ccc(N/N=C/c2ccccc2O)c([N+](=O)[O-])c1 | -5.7% | 0.1% | -8.2% | u | 38.4 | -0.8%
CC1=NN(c2ccccc2)C(=O)/C1=C\C=C\c1ccccc1 | u | 1.1% | -6.7% | 28.2µM* | x | u
O=C(O)C1CCN(C(=O)NC2CCCCC2)CC1 | 0.1% | -2.2% | 4.1% | -7.9% | 28.5 | 8.0%
Oc1ccc(/C=C/c2cc(O)cc(O)c2)cc1 | u | u | 2.5% | 10µM* | 33.4 | u
CCc1ccc(OCC(=O)NC(NC(=S)Nc2ccc(C)cc2C)C(Cl)(Cl)Cl)cc1 (stereo not drawn) | -11.5% | -4.1% | -10.2% | -5.3% | 49.7 | -12.3%
CCOc1ccc(/C=C2\SC(=S)N(NS(=O)(=O)c3ccc(C)cc3)C2=O)cc1OC | -2.7% | -6.2% | -0.2% | u | x | -6.1%
Cc1cc(C)c(NS(=O)(=O)c2ccc(-c3coc(C)n3)cc2)c(C)c1 | -3.2% | 0.0% | 2.2% | 6.5% | x | 2.5%
N[C@@H](CSS(=O)(=O)O)C(=O)O | -11.5% | -1.2% | -14.2% | 12.6µM* | x | 17.8µM*
COc1cccc2c1C(=O)c1c(O)c3c(c(O)c1C2=O)C[C@@](O)(C(=O)CO)C[C@@H]3OC1CC(N)C(O)C(C)O1 (stereo partly drawn) | x | 31.6µM*[fluorescent] | 20µM* | x | x | x
O=C(c1cnc2n(c1=O)CCS2)N1CCc2ccccc21 | 2.6% | -5.3% | 0.1% | 13.0% | -3.1 | 7.6%
CCN(CCO)c1ccc(N=Nc2cc(C)[nH]n2)cc1 | -15.2% | -2.6% | 5.7% | 10µM* | x | 12.3%
CCc1ccc(/C=N\NC(=O)c2ccc(Br)o2)s1 | 3.2% | -7.4% | 6.1% | 2.5% | -2.7 | 3.6%
COc1ccc(CCNC(=O)COC(=O)Cc2ccc(OC)cc2)cc1 | -3.6% | -6.7% | 4.3% | -5.1% | u | 0.9%
CC(=O)N1C(=O)C2(C(C#N)=C(N)Oc3cc(C)oc(=O)c32)c2ccccc21 (stereo not drawn) | -5.0% | 0.8% | -1.6% | -7.0% | -114.9* | -2.6%
COCCn1nnnc1C(c1cc2cc(C)ccc2[nH]c1=O)N1CCc2ccccc21 (stereo not drawn) | u | -4.6% | -5.5% | 28.2µM* | 10.6 | u
Nc1c(C(=O)Nc2ccccc2)c2nc3ccccc3nc2n1-c1ccc(O)cc1 | 14.1µM*[quencher] | 0.2% | -0.8% | u | x | u
O=C(NCCCN1CCCCC1)c1ccc2c(c1)sc1nc(-c3ccc(F)cc3)cn12 | -21.8% | 0.0009µM*[quencher] | -14.9% | u | x | 7.9%
O=C(O)CCc1ccc(-c2ccc(Cl)cc2)n1CCC(=O)O | -5.2% | 0.0% | 1.6% | -16.5% | 35.4 | -1.7%
SMILES | Tau fluor cs | TexasRed fluor | TRb SRC2 PPI | Tau ThT inhib | PNC assembly inh | Tau fibril FP
CCOc1cc(CNS(=O)(=O)c2ccc3c(c2)CC(=O)N3C)cc(OCC)c1OCC | 4.2% | 17.8µM*[quencher] | -11.6% | 0.9% | x | 4.8%
Cc1cc(C(=O)Nc2sc3c(c2C#N)CCC3)no1 | -12.4% | -2.6% | -1.7% | u | -85.4* | 6.7%
Cc1ccc(NC(=O)CC2NCCN(Cc3ccccc3)C2=O)cc1 (stereo not drawn) | -12.8% | -3.6% | 2.0% | -4.6% | x | -5.7%
Cc1cccc(NC(=O)CSc2nnc([C@@H]3CCCN3C(=O)OC(C)(C)C)o2)c1C | -1.6% | -0.6% | 1.3% | -10.9% | 5.1 | -3.2%
O=C(Cn1nnc2ccccc2c1=O)N1CCCc2ccccc21 | -1.0% | -3.0% | 1.0% | 6.3% | u | -2.1%
COc1ccc(/C(N)=N/OC(=O)c2cccs2)cc1OC | 6.6% | -2.0% | -6.5% | 8.6% | x | 9.7%
CCOc1ccc(/C=C/C(=O)c2c(O)c3ccccc3oc2=O)cc1 | 1.0% | -1.0% | -7.3% | u | 23.8 | 2.5%
CC1(C)N=C(SCc2ccc(F)cc2)c2ccccc2N1 | 11.2µM*[quencher] | -3.6% | -2.3% | u | x | -4.7%
O=C1C2CCCCC2C(=O)N1Cc1ccccc1 (stereo not drawn) | -3.1% | -4.9% | -3.9% | -3.1% | x | -15.0%
CN(C)c1ccc(C(=O)/C=C/c2ccco2)cc1 | -26.1% | -7.8% | 3.2% | 10µM* | -10.4 | -5.5%
CCC(=O)N1CCN(c2ccccc2NC(=O)Cc2ccc(Cl)cc2)CC1 | -2.1% | 1.7% | -7.3% | -8.8% | u | 4.2%
O=C(O)c1ccc(N/N=C/c2ccc3c(c2)OCO3)cc1 | u | 0.7% | -4.2% | u | x | -1.2%
O=c1cc(-c2ccc(O)c(-c3c(O)cc(O)c4c(=O)cc(-c5ccc(O)cc5)oc34)c2)oc2cc(O)cc(O)c12 | u | -25.6% | u | 14.1µM* | -21.5 | u
CCOC(=O)N1CCN(C(=O)c2cn(CC)c3ccc(S(=O)(=O)N4CCCC4)cc3c2=O)CC1 | 1.5% | 0.0% | -1.2% | -4.3% | 11.7 | -1.5%
O=C(NC12CC3CC(CC(C3)C1)C2)c1cccnc1 | 1.4% | 0.5% | -3.2% | -4.9% | u | 1.8%
CCOCCCNC(=O)C(C)NS(=O)(=O)c1ccc(C)cc1 (stereo not drawn) | -6.3% | -0.7% | -0.4% | -16.8% | -89.7* | -3.5%
CCc1cccc(CC)c1NC(=O)COC(=O)c1cccc(S(=O)(=O)N2CCc3ccccc3C2)c1 | -14.1% | 0.9% | 9.9% | -3.8% | -89.6* | 4.0%
CC(C)(C)OC(=O)N1CCC[C@H]1c1nnc(SCC(=O)Nc2cccc(Cl)c2)o1 | -16.1% | -0.1% | -8.6% | -2.7% | x | -9.7%
Cc1ccc(S(=O)(=O)Nc2ccc(N=Nc3ccc(O)cc3)cc2)cc1 | 17.8µM*[quencher] | -1.4% | 1.5% | 14.1µM* | -0.9 | u
